Reference: the supplement of paper PMC6555819

Assays:
Test in all cases: PBM binding z-score (relative to random genomic background probes); higher = stronger binding; sequences stand for … in GC…GCGATTGACAGCGTAGAATGAAGG
[1] = system: RARb homodimer (NR concentration 270 nM)
Method in brief: (§1)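 Each nuclear receptor dimer, without ligand, was incubated for 1 h on custom Agilent 4×180K protein-binding microarrays. Binding was detected with antibodies against each partner (one per run), and scanned fluorescence was regression-normalized. The binding z-scores are referenced to random human genomic background probes.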

[2] = system: RARg:RXRa (NR concentration 270 nM, RXRa partner concentration 90 nM)
Method in brief: as §1

[3] = system: RARg homodimer (NR concentration 270 nM)
Method in brief: as §1

[4] = system: RXRa DBDmut IVT, anti-RXR (DBD mutation: RXRa K156A/R161A, NR concentration 90 nM)
Method in brief: as §1

[5] = system: RXRa homodimer (NR concentration 180 nM)
Method in brief: as §1

[6] = system: THRa:RXRa (NR concentration 90 nM, RXRa partner concentration 90 nM)
Method in brief: as §1

[7] = system: THRa homodimer (NR concentration 90 nM)
Method in brief: as §1

[8] = system: VDR homodimer (NR concentration 270 nM)
Method in brief: as §1

Sequence	PBM binding z-score [1]	PBM binding z-score [2]	PBM binding z-score [3]	PBM binding z-score [4]	PBM binding z-score [5]	PBM binding z-score [6]	PBM binding z-score [7]	PBM binding z-score [8]
GGACCGAGGGCATTCGAGTTGATAGCATGGCGAT	0.78	1.2	1.14	2.61	0.753	3.46	-0.46	3.18
AGTCAAAGTGCAGGACGAGGTAACGTAAAGCACG	0.382	0.878	1.15	-0.269	0.45	2.23	0.449	0.0328
CAAACTAGGTCAAAGGTTAAAGTCGAGCCAACCA	3.86	7.3	5.26	2.59	8.93	4.29	1.04	1.6
CCTAGTAGTTGACCATAAGGGCAACCGAAGCTCG	2.08	1.13	0.854	-0.02	0.613	1.81	1.16	0.728
ACTCGGAGGACAAAGGTCAGTGCTACGCCAGTGA	4.71	5.37	4.99	1.36	4.26	3.38	0.657	1.11
CCTAGTTGGTCAGGAGGTCACACAGCGGATATGA	4.13	5.36	4.51	1.06	4.73	3.66	2.76	3.13
CCTACTGGGCGAAAAAGGTCATTGATGCCGATAA	4	3.97	3.43	0.151	4.51	3.05	-0.0329	1.75
TGGAGTAGGTTACCAATGGGGCATTCAGCTTTCT	1.16	1.4	0.805	-0.418	0.605	0.403	-0.198	-0.00533
CGTCCATGGTCAGCAGGTCAGTGAAAGCGACGTG	2.46	1.81	2.05	-0.144	0.937	0.887	-0.0849	-0.456
CTTACTGGGCCAAGGTCATTGATCAGTCAAAGCA	3.49	4	3.2	2.11	3.65	3.43	2.31	3.76
TCTTGTAGATCAACAGGAGGATAAGAAAGATCGA	-0.517	0.227	0.396	0.36	0.432	0.177	-0.392	-0.362
ATATGTAGTTTAGCTGGGGTCATTCAGACTAGGC	3.66	3.73	2.48	2.23	5.23	4.49	3.19	5.03
TCTAGTAGGTTAGTCGGGGCATTCAGCCAACATA	1.04	0.36	0.358	1.33	0.381	1.4	0.765	1.14
ACTATTAGTTGACTTAGGGCAACCTATACGACGC	0.929	0.744	1.05	0.811	0.654	1.72	0.279	0.34
ATATGTAGGGTAGCTGGGGTCATTCAGACTAGGC	3.6	3.62	2.23	1.78	5.16	4.74	3.57	4.92
TTGAGTAGGTTACCAATGGGGCATTCAGCTTTCT	1.02	1.46	0.739	0.192	0.569	0.168	-0.426	0.0569
CGAACTAGGTCTTTGACAGGACAGTGAATAGTAA	0.139	0.112	0.193	0.262	-0.252	0.309	-0.0353	-0.305
GATACAGGGTCAGATAGAGGCCAGAGTATGGAAA	3.28	6.34	4.42	1.75	4.42	3.16	0.893	1.42
CACACTAGGTCAAGGTCAAAGTCGGTTTGTGCCA	4.95	6.21	6.6	3.28	5.76	4.44	4.03	4.95
ATAGAAAGGTCGTGAGGTGAGTATACAGAAAGGC	3.32	4.4	4.01	1.32	5.4	3.48	1.99	1.31
GCGACTGGGGCATCAGCAGGTTGCCATAACTTAA	0.046	-0.0231	-0.244	-0.343	-0.273	-0.00785	-0.582	-0.425
AAGACAGGGTCATCGTAGGCCAGAGTACGCACAG	3.6	5.67	5.54	3.14	6.69	4.37	1.12	3.34
AGAACGAGGGCACGCTGTGTTGATAGCAGAGTAG	1.05	1.82	2.12	1.76	1.23	1.53	-0.0988	0.651
TCATATAGGTAAATTCTAGGTGAAAGTCCGATCT	0.708	0.737	0.439	1.81	0.907	2.11	1.11	0.726
TCTTGTAGATAAAGCAGGTTAAGAAAGCCTGAGT	0.29	0.138	0.0703	0.785	0.499	0.47	-0.334	0.374
ATCGAACGGTCGTGAGGTGAGTATACAGAAAGGC	0.679	0.948	1.19	-0.665	0.53	1.48	0.666	-0.261

Sequence	PBM binding z-score [1]	PBM binding z-score [2]	PBM binding z-score [3]	PBM binding z-score [4]	PBM binding z-score [5]	PBM binding z-score [6]	PBM binding z-score [7]	PBM binding z-score [8]
GTACCAAGGTAAATAGGTCGTTGATGAGTAGGCG	0.723	0.808	0.391	-0.235	0.953	0.973	-0.00878	0.628
TAGCCTAGGTCATGGGCCAGTATACCACGCGAAC	2.71	4.27	4.78	0.316	3.57	2.93	1.3	0.506
GCTAGTTGGTCAGTAAAAGGCCACACACCGGTCG	1.83	0.944	0.676	-0.169	0.227	0.0278	-0.175	-0.584
CCTGCTAGGTCAATTGTCAGCTAAAGCAGCTCGC	2.38	3.24	3.98	1.77	1.41	2.02	0.418	-0.128
CCTTTCGGGTCACTGACAGGTTATAGCATTTGGA	3.44	5.76	4.91	2.55	5.16	4.17	2.95	1.19
TCTGTTAGTTGATTAGGGCAACCGAAACAGCGGA	0.861	0.9	0.978	0.605	0.318	0.839	0.442	0.324
CGTCCAAGGTCAGAGAGGCCAGTGAATGCCGAGT	4.08	4.46	5.6	2.66	3.4	3.28	1.86	2.3
TCGAGTAGGTTACCAATGGGGCATTCATCTTTCT	0.835	1.03	0.586	0.151	0.759	0.223	-0.282	-0.179
GCAGACAGGTGAAATGCAGGTAACTCAGGGTGGC	0.337	0.64	0.23	-0.341	0.602	1.38	-0.107	-0.285
CAAACTAGGTCACCGGTAGGTCAAAGTCCGCATG	4.94	7.11	6.27	1.7	4.82	4.3	2.8	2.2
CAGCCTAGGTTAGGGCCAGTATAGGAGGAACGTT	0.216	0.0888	0.349	-0.851	0.0782	-0.0554	-0.75	-0.636
TCTTGTAGATCAACAGGAGGTTAAGTAAGATCGA	0.766	1.15	0.284	0.388	1.02	1.78	-0.391	-0.26
TTACCAAGGTGAGCTGAGGTCGTTGGTCCAACTC	1.6	1.2	0.604	-0.219	1.34	4.45	2.2	2.56
CCGACTGGGGCAAGGGTTACCATACTCAGTACGA	1.16	1.49	1.3	-0.851	1.71	0.704	-0.463	0.0843
TCTTGTAGATCATAGGTTAAGAAAGCCGAAGCCT	0.203	0.785	0.187	0.657	1.34	0.458	-0.386	-0.05
TCATCTAGGTAAATGCTAGGTGAAAGTCCGATCT	0.149	0.279	0.0447	1.17	0.38	1.28	0.631	-0.208
CTGGAAAGGTCGGTTGAGGTGAGTATACGGATAA	2.18	2.53	2.93	1.05	2.18	4.88	1.56	0.437
ATATGTAGCTTACATCCGGGTCATTCAGGCTATG	1.78	1.48	1.02	0.735	1.9	2.87	2.3	2.18
GCTATTAGTTGAAATGGCAACCGAATGATTCTCG	-0.503	-0.0997	0.311	0.893	-0.164	-0.279	-0.241	0.0264
CGAACTAGGTCAAGGACAGTGAATCTCCGCACGC	3.01	3.95	4.49	1.42	2.57	3.25	2.14	0.847
TAGCCTAGGTCATTCAGGGGCCAGTACAGAAAGC	3.28	5.87	4.35	1.94	2.7	3.4	0.784	1.56
CCTAACGGGTCACTCCAGGTTATAGCATCGGAGT	2.75	3.8	3.98	1.23	3.26	4.85	0.619	1.5
CAAACTGGGTCAAAGGTCAAAGTCGAGCCAACCA	5.2	8.56	7.31	2.55	10.1	4.51	1.31	3.12
TATACAGGGTTAAAGGCCAGAGTACGAATGTCGA	1.55	2.41	1.59	0.596	3.28	1.56	0.124	0.851
TGAATGAGGTTATAACATCAGGGAACGTTGCAAA	-0.0288	1.33	0.791	0.901	2.09	1.78	-0.00143	0.537
ACTATTAGTTGAGACGAGGGCCACCGATAGGTTG	0.318	0.392	0.514	0.0416	0.26	-0.0155	-0.379	-0.0608
